Laboratory results from PubChem BioAssay (EPA / NIEHS).
Where “and” joins values, the source holds several entries; their conditions need not be identical. Identical values can stand only once. More than one record can exist for a structure, and the calls need not agree. Calls of active or inactive are those of the source. Rule for the calls: active = hit-call score of the fitted dose curve at least 0.9, where 1 is the maximum; inactive = score below 0.9.

Experiment: ATG_NFI_CIS: Attagene CIS-FACTORIAL HepG2 Assay for human Nuclear Factor I (NFI) (AID 2282989)
Conditions: HepG2 cis-regulatory reporter, NFI response element transcription; actives raise or lower the signal
Protocol: ATG_CIS is a cell-based, multiplexed-readout assay that uses HepG2, a human liver cell line, with measurements taken at 24 hours after chemical dosing in a 24-well plate.ATG_NFI_CIS is one of 52 assay component(s) measured or calculated from the ATG_CIS assay. It is designed to make measurements of mRNA induction, a form of inducible reporter, as detected with fluorescence intensity signals by Reverse transcription polymerase chain reaction (RT-PCR) and Capillary electrophoresis technology.Data from the assay component ATG_NFI_CIS was analyzed into 1 assay endpoint. This assay endpoint, ATG_NFI_CIS, was analyzed with bidirectional fitting relative to DMSO as the negative control and baseline of activity. Using a type of inducible reporter, measures of mRNA for gain or loss-of-signal activity can be used to understand the reporter gene at the transcription factor-level as they relate to the gene NFIA. Furthermore, this assay endpoint can be referred to as a primary readout, because this assay has produced multiple assay endpoints where this one serves a reporter gene function. To generalize the intended target to other relatable targets, this assay endpoint is annotated to the dna binding intended target family, where the subfamily is nuclear factor I.
Human liver HepG2 cells are transiently transfected with multiple reporter transcription units (MRTUs) in 6-well plates using FuGene 6 reagent (Roche; 3 ml FuGene/1 mg DNA). The MRTU constructs are regulated by a cis-regulating element (promoter). […] A major difference between the CIS and TRANS system is that in CIS activities of endogenous TFs are measured, whereas the TRANS assay evaluates changes in activities of exogenous, chimeric NR-Gal4 proteins. […] At the end of 24 hour incubation, total RNA was isolated using TriZol reagent (Invitrogen). The isolated RNA is then reverse-transcribed using oligo(dT) primer and Mo-MLV reverse transcriptase (Invitrogen) with DNAse I (Ambion) treatment for 30 min. The one-tenth of the produced cDNA was amplified by PCR using Taq DNA polymerase (Invitrogen) and two reporter sequence-specific primers. The PCR products were fluorescently labeled by primer extension with 6-arboxyfluorescein (6-FAM) 5'-labeled reporter sequence-specific primer (2 min at 95 C, 20 s at 68 C and 10 min at 72 C) and these products were digested with 5U of HpaI (New England Biolabs) for 2h at 37 C. The fragments were purified using Qiaquick PCR columns (Qiagen), analyzed on an ABI 3130xL genetic analyzer (Applied Biosystems) with peak positions identified by using a set of X-rhodamine (ROX)-labeled MapMarker1000 molecular weight standards (BioVentures). The raw capillary electrophoresis data was processed using Attagraph software (Attagene).

| Structure (SMILES) | outcome | AC50 |
| --- | --- | --- |
| CC(O)CC(C)(C)O (stereo not given) | inactive | – |
| COc1cc(C(=O)NC2CCN(C)CC2)ccc1Nc1ncc2c(n1)N(C1CCCC1)CC(F)(F)C(=O)N2C | – | 0.709 µM (active) |
| O=C(O)Cn1c(=O)n(Cc2ccc(Br)cc2F)c(=O)c2ccc(Cl)cc21 | inactive | – |
| CCCCOC(=O)CC(CC(=O)OCCCC)(OC(C)=O)C(=O)OCCCC | inactive | – |
| O=C(O)c1ccccc1-n1cc(C(=O)O)c(=O)c2cc(Nc3c(F)cc(F)cc3Cl)c(Cl)cc21 | inactive | – |
| CC1(C)NC(=O)N(c2ccc([N+](=O)[O-])c(C(F)(F)F)c2)C1=O | inactive | – |
| CCN(Cc1cccnc1)C(=O)c1cccc(Cl)c1[C@]1(C)C(=O)N(Cc2ccc(OC)cc2OC)c2ccc(Cl)cc21 | inactive | – |
| Cc1occc1C(=O)Nc1ccc(C(=O)N2CCC(F)(F)/C(=C\C(=O)N3CCC(N4CCCCC4)CC3)c3ccccc32)cc1 | inactive | – |
| CN1C(=O)N(c2ccccc2Br)Cc2cnc(Nc3ccc4c(c3)OCC(CO)O4)nc21 (stereo not given) | inactive | – |
| Cc1cccc2ccccc12 | inactive | – |
| O=c1c(-c2ccc(O)cc2)coc2cc(O)cc(O)c12 | inactive | 27.1 µM (active) |
| O=C(Nc1ccc(Cl)cc1)Nc1ccc(Cl)c(Cl)c1 | inactive | – |
| CCCCCCCC[Si](OCC)(OCC)OCC | inactive | 155 µM (active) |
| CC[C@@H]1C[C@H](N(Cc2cc(C(F)(F)F)cc(C(F)(F)F)c2)C(C)=O)c2cc(C(F)(F)F)ccc2N1C(=O)OC(C)C | inactive | – |
| O=C(OCCCCCCOC(=O)c1ccccc1)c1ccccc1 | inactive | – |
| O=c1ccc2ccccc2o1 | inactive | – |
| Oc1ccc2ccccc2c1 | inactive | – |
| Cc1ccc2oc(CN(Cc3ccccc3)C(=O)Nc3c(F)cc(F)cc3F)c(-c3ccc(Cl)cc3)c2c1 | inactive | – |

| Structure (SMILES) | outcome | AC50 |
| --- | --- | --- |
| CN(C[C@@H](CC[N+]12CCC(C3CCCCC3)(CC1)CC2)c1ccc(Cl)c(Cl)c1)C(=O)c1cc(C(F)(F)F)cc(C(F)(F)F)c1 | inactive | – |
| CCCCOC(=O)c1ccc(O)cc1 | inactive | 100 µM (active) |
| CCCCCCCCOC(=O)c1cc(O)c(O)c(O)c1 | inactive | – |
| Cc1ncc(CO)c(CO)c1O | inactive | – |
| O=CCCCC=O | inactive | – |
| Cc1ccc(C(C)C)cc1 | inactive | – |
| OC12N=C(c3ccccc3)SC1Cc1cc(Cl)ccc12 (stereo not given) | inactive | – |
| CCCC(=O)OCCC(C)C | inactive | – |
| CC/C(=C(/CC)c1ccc(O)cc1)c1ccc(O)cc1 | inactive | 13.9 µM (active) |
| O=C(O)c1ccccc1C(=O)OCc1ccccc1 | inactive | – |
| CN(C)C(=O)C1(N2CCCCC2)CCN(CC[C@@]2(c3ccc(Cl)c(Cl)c3)CN(C(=O)c3ccccc3)CCO2)CC1 | inactive | – |
| CCO[Si](CCCNC(N)=O)(OCC)OCC | inactive | – |
| NCc1cccc(C2CCN(C(=O)c3ccc(C#Cc4ccccc4F)o3)CC2)c1 | inactive | – |
| CN(C)c1ccc(C(=C2C=CC(=[N+](C)C)C=C2)c2ccc(N(C)C)cc2)cc1 | inactive | – |
| O=C=NCCCCCCN=C=O | inactive | – |
| CC(C)(c1cc(Br)c(O)c(Br)c1)c1cc(Br)c(O)c(Br)c1 | – | 57.6 µM (active) and 54.7 µM (active) |
| c1ccc2ccccc2c1 | inactive | – |
| CC[C@H](NC(=O)c1cc(F)ccc1NS(=O)(=O)c1cccc2cccnc12)c1ccccc1 | inactive | – |
